Results reported in PubChem BioAssay (NCATS).
Results filed as inconclusive are left out. Entries that show only a call come without a potency. Calls of active or inactive are those of the source. Calls follow the shape of the dose curve; as a rule, active = well fitted activation curve with a large enough effect; inconclusive = small, poorly fitted or top-dose-only effect; inactive = no such curve, though single readings can be large or run the other way.

These compounds were tested against Arylsulfatase A (Homo sapiens) (UniProt P15289) (assay: qHTS screen for enhancers of Arylsulfatase A (ASA1): LOPAC Validation Assay (AID 720538)). Settings: ASA enzyme activity, LOPAC qHTS enhancer assay; series mostly up to 57.5 µM.
Sequence of Arylsulfatase A (Homo sapiens) (P15289 whole entry, looked up): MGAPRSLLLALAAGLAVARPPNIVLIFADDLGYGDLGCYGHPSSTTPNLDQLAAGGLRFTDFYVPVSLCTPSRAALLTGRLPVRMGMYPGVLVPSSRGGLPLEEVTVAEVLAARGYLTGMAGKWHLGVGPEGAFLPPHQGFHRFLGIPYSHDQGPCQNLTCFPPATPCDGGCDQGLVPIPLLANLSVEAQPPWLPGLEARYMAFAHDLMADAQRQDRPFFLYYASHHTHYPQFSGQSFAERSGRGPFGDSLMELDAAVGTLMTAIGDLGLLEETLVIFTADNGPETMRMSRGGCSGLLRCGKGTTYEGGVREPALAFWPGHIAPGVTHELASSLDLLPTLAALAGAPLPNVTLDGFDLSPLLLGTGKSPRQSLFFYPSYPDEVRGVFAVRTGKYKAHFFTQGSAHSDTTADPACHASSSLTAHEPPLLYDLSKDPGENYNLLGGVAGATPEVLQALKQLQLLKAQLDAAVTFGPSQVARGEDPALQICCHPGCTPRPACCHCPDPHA
Procedure, shortened: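 Enhancer assay in patient-derived MLD fibroblasts carrying ASA-I179S: 48 h compound exposure at 37 C, then 14 h room-temperature pNCS turnover (0.5 mM final) in lysis buffer. Read by fluorescence at 525/598 nm after NaOH stop.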
With `C[C@]12CCC(=O)C=C1CC[C@@H]1[C@@H]2C(=O)C[C@@]2(C)[C@H]1CC[C@]2(O)C(=O)CO` the Potency was “inactive”. With `CNCCC(Oc1ccccc1OC)c1ccccc1` (configuration not stated) the Potency was “inactive”. For `CC(=O)[C@]1(O)Cc2c(O)c3c(c(O)c2[C@@H](O[C@H]2C[C@H](N)[C@H](O)[C@H](C)O2)C1)C(=O)c1ccccc1C3=O`, the Potency was “inactive”. With `CC(C)(C)c1ccc(C(=O)CCCN2CCC(OC(c3ccccc3)c3ccccc3)CC2)cc1` the Potency was “inactive”. In the case of `c1ccc2c(c1)CCCC2C1=NCCN1` (configuration not stated), the Potency is reported as “inactive”. In the case of `C(=C\c1ccccc1)/CN1CCN(C(c2ccccc2)c2ccccc2)CC1`, the Potency is reported as “inactive”. For `CC(C)NNC(=O)c1ccncc1`, the Potency was “inactive”. In the case of `CCN(CC)CCCN(c1ccccc1)C1Cc2ccccc2C1`, the Potency is reported as “inactive”. With `CC(C(=O)O)c1ccc(CC2CCCC2=O)cc1` (configuration not stated) the Potency was “inactive”. With `OC(CCN1CCCCC1)(c1ccccc1)C1CCCCC1` (configuration not stated) the Potency was “inactive”. For `CCn1nc(C(=O)O)c(=O)c2cc3c(cc21)OCO3`, the Potency was “inactive”. `FC(F)(F)c1ccccc1-n1ccnc1` was tested, and the Potency was “inactive”. For `CN1C[C@H](C(=O)N[C@]2(C)O[C@@]3(O)[C@@H]4CCCN4C(=O)[C@H](Cc4ccccc4)N3C2=O)C[C@@H]2c3cccc4[nH]cc(c34)C[C@H]21`, the Potency was “inactive”. `CN1CCN(C2=Nc3ccccc3Oc3ccc(Cl)cc32)CC1` was tested, and the Potency was “inactive”. With `C[C@]12C=CC(=O)C=C1CC[C@H]1[C@@H]3C[C@@H](O)[C@](O)(C(=O)CO)[C@@]3(C)C[C@H](O)[C@@]12F` the Potency was “inactive”. In the case of `Cc1ccc(=O)n(-c2ccccc2)c1`, the Potency is reported as “inactive”. With `CC1=C(C)C(=O)C(CCCCC#CCCCC#CCO)=C(C)C1=O` the Potency was “inactive”.
